Compounds without any hit were thinned out: in the full panel of roughly 79,000, 15% have a hit. A number with no mark means an inactive call. Activity calls are given as the source filed them. Rule as the data show it: active = growth inhibition above about 70%; inactive = the rest.
Key:
[1] = NCI Yeast Anticancer Drug Screen. Data for the rad50 strain (AID 155);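 also: 0% = growth of vehicle-only cultures of the same strain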; details: S. cerevisiae rad50 strain growth inhibition, stronger effect = higher value
In short: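 Yeast carrying a defined DNA repair defect were exposed to test compounds, and growth was compared with vehicle-treated controls to give percent inhibition.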

[2] = NCI Yeast Anticancer Drug Screen. Data for the mec2-1 strain (AID 157); details: S. cerevisiae mec2-1 strain, stronger effect = higher value
In short: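 Each compound was tested on mec2-1 yeast, a strain altered in DNA damage repair or cell cycle control. Growth inhibition is reported relative to vehicle.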

[3] = NCI Yeast Anticancer Drug Screen. Data for the sgs1 mgt1 strain (AID 161);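 also: 0% = growth of cultures given vehicle only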; details: S. cerevisiae sgs1 mgt1 strain, stronger effect = higher value
In short: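 Genetically altered yeast, compound exposure, growth inhibition relative to vehicle.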

[4] = NCI Yeast Anticancer Drug Screen. Data for the cln2 rad14 strain (AID 165);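 also: 0% = growth equal to vehicle treated cultures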; details: S. cerevisiae cln2 rad14 strain, stronger effect = higher value
In short: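 Test compounds were added to cln2 rad14 yeast cultures; inhibition of growth was then determined by comparison with vehicle treatment.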

[5] = NCI Yeast Anticancer Drug Screen. Data for the bub3 strain (AID 167); details: S. cerevisiae bub3 mutant strain, stronger effect = higher value
In short: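 Compounds were applied to a genetically altered yeast strain carrying a cell-cycle control defect. Growth inhibition was scored against vehicle-treated controls.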

[6] = NCI Yeast Anticancer Drug Screen. Data for the mlh1 rad18 strain (AID 175); details: S. cerevisiae mlh1 rad18 strain growth inhibition, stronger effect = higher value
In short: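 Inhibition values reflect reduced growth of mutant yeast versus vehicle-treated controls following compound exposure; the mutations affect DNA damage repair.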

[7] = at 5.0 µM (retest, dose inferred, filed as 0.5)
[8] = at 50.0 µM (retest, dose inferred, filed as 5.0)

SMILES	growth inhibition [1, 7]	growth inhibition [1, 8]	growth inhibition ([1]; at 50.0 µM)	growth inhibition [2, 7]	growth inhibition [2, 8]	growth inhibition ([2]; at 50.0 µM)	growth inhibition [3, 7]	growth inhibition [3, 8]	growth inhibition ([3]; at 50.0 µM)	growth inhibition [4, 7]	growth inhibition [4, 8]	growth inhibition ([4]; at 50.0 µM)	growth inhibition [5, 7]	growth inhibition [5, 8]	growth inhibition ([5]; at 50.0 µM)	growth inhibition [6, 7]	growth inhibition [6, 8]	growth inhibition ([6]; at 50.0 µM)
CCC[CH2][Sn]([CH2]CCC)([O]C(=O)C(N)CSC)[O]C(=O)C(N)CSC (stereo unspecified)	7%	7%	90% (active)	10%	10%	89.3% (active)	-5%	-5%	86.2% (active)	1%	1%	52.9%	-4%	-4%	88.8% (active)	-18%	-18%	83.1% (active)
CC(C)NCC(O)c1ccc(O)c(O)c1.[Pt].c1ccc([PH+](c2ccccc2)c2ccccc2)cc1.c1ccc([PH+](c2ccccc2)c2ccccc2)cc1	-7%	99% (active)	98.7% (active)	-6%	98% (active)	98.8% (active)	-8%	99% (active)	99% (active)	11%	86% (active)	97.8% (active)	-26%	98% (active)	98.8% (active)	9%	99% (active)	98.8% (active)
CC(O)([CH2][Hg][Cl])C(O)[CH2][Hg][Cl] (stereo unspecified)	98% (active)	99% (active)	99.2% (active)	99% (active)	100% (active)	99.5% (active)	98% (active)	99% (active)	99.3% (active)	98% (active)	99% (active)	97.7% (active)	99% (active)	99% (active)	99.4% (active)	99% (active)	99% (active)	97.5% (active)
Cl[C](Cl)(Cl)[Hg][c]1ccccc1	99% (active)	99% (active)	88% (active)	100% (active)	99% (active)	93.8% (active)	100% (active)	99% (active)	92.7% (active)	99% (active)	99% (active)	91.7% (active)	99% (active)	99% (active)	91.8% (active)	99% (active)	99% (active)	91.5% (active)
Cc1cccc2cc3ccccc3c[n+]12	5%	63%	89.9% (active)	6%	49%	84% (active)	-12%	79% (active)	97.3% (active)	2%	73% (active)	62.2%	-1%	57%	54.2%	14%	89% (active)	91% (active)
CC(=O)OC1C(=O)OCC23CCC4(C)OC4C2OC2CC(OC(=O)/C=C/C=C/C(=O)OCCC1C)C3(C)C21CO1 (stereo unspecified)	99% (active)	99% (active)	92.6% (active)	100% (active)	100% (active)	93.8% (active)	99% (active)	99% (active)	93.8% (active)	98% (active)	98% (active)	92.5% (active)	99% (active)	98% (active)	92.6% (active)	100% (active)	99% (active)	92.3% (active)
Oc1ccc2ccccc2c1O	13%	81% (active)	66.4%	3%	59%	50.9%	7%	84% (active)	57.3%	-5%	30%	34%	32%	90% (active)	70% (active)	20%	92% (active)	86.2% (active)
NC(N)=N/N=C1\C(=O)N(c2ccc(Cl)cc2)C(=O)C1C(=O)Nc1ccc(Cl)cc1 (stereo unspecified)	1%	-2%	54.6%	14%	17%	46.1%	5%	11%	76.1% (active)	0%	-3%	-8.8%	8%	19%	-7.75%	2%	-14%	83.1% (active)
Oc1c(-c2ccccc2)cc(-[n+]2c(-c3ccccc3)cc(-c3ccccc3)cc2-c2ccccc2)cc1-c1ccccc1	97% (active)	99% (active)	91.7% (active)	98% (active)	99% (active)	92.7% (active)	98% (active)	99% (active)	89.6% (active)	98% (active)	98% (active)	89.8% (active)	99% (active)	99% (active)	89.8% (active)	98% (active)	99% (active)	91.5% (active)
O=C1C(=O)c2cccc3cccc1c23	8%	79% (active)	64.2%	8%	51%	30.4%	3%	34%	21.1%	6%	50%	-3.15%	13%	82% (active)	13.2%	1%	63%	22.9%
CCN(CC)CC(=O)O[C@]1(CC)C(=O)OCc2c1cc1n(c2=O)Cc2cc3ccccc3nc2-1	93% (active)	97% (active)	83.2% (active)	58%	98% (active)	87% (active)	45%	97% (active)	85.1% (active)	44%	93% (active)	62.5%	43%	97% (active)	81.5% (active)	91% (active)	96% (active)	85.6% (active)
Cc1c(N)nc([C@H](CC(N)=O)NC[C@H](N)C(N)=O)nc1C(=O)N[C@H](C(=O)N[C@H](C)[C@@H](O)CC(=O)N[C@H](C(=O)NC(O[C@@H]1O[C@@H](C)[C@@H](N)[C@@H](O)[C@H]1O)C(O)c1nc(-c2nc(C(=O)NCCCCN)cs2)cs1)[C@@H](C)O)[C@@H](O[C@@H]1O[C@@H](CO)[C@@H](O)[C@H](O)[C@@H]1O[C@H]1O[C@H](CO)[C@@H](O)[C@H](OC(N)=O)[C@@H]1O)c1c[nH]cn1 (stereo partly specified)	96% (active)	98% (active)	91.7% (active)	98% (active)	98% (active)	92.8% (active)	98% (active)	98% (active)	92.7% (active)	96% (active)	97% (active)	89.8% (active)	97% (active)	98% (active)	92.9% (active)	94% (active)	97% (active)	90.2% (active)
COc1ccc2c3c1OC1C(=O)C4CC5(c6c(O)ccc(O)c64)C(C2)N(C)CCC315 (stereo unspecified)	-6%	99% (active)	98.5% (active)	-2%	92% (active)	99% (active)	-6%	99% (active)	99.1% (active)	-14%	98% (active)	98.1% (active)	-3%	99% (active)	98.5% (active)	13%	99% (active)	99% (active)
FC(F)(F)c1cccc(CCl)c1	-1%	3%	24.8%	0%	1%	-5.7%	-1%	1%	-17.4%	-5%	-6%	-20.2%	-3%	7%	-8.25%	-2%	4%	38.5%
C=CCN(CC=C)CC(C(C)=O)C(c1ccccc1)c1c(O)c2ccccc2oc1=O (stereo unspecified)	32%	32%	85.3% (active)	28%	28%	74.2% (active)	23%	23%	84.2% (active)	13%	13%	81.2% (active)	27%	27%	78.8% (active)	32%	32%	80.2% (active)
CN1CC(Br)(Br)C(=O)N(C)C1=O	18%	99% (active)	89.8% (active)	2%	100% (active)	93.3% (active)	-9%	99% (active)	92.8% (active)	-4%	99% (active)	93.4% (active)	-18%	100% (active)	92.9% (active)	2%	100% (active)	88% (active)
CCc1ccc([O-])c(C=NCCCN(C)CCCN=Cc2cc(C)ccc2[O-])c1.[Co+3].[N-]=[N+]=[N-]	-10%	7%	22.1%	-8%	15%	-12.9%	-4%	6%	50.5%	-20%	0%	-34.5%	1%	8%	-11.2%	-4%	-7%	0.85%

Source: PubChem BioAssay (NCI)
